Screens (PubChem)
Most compounds without a hit are left out; they make up all but 12% or so of the library.
NS1 function inh = blocks influenza NS1 protein function | Potency, µM (top dose mostly 46.1 µM), without a hit: at the top dose activity, positive = more growth | 0.4% of 270,000 active; note: potency is the fitted concentration of half-maximal effect; actives are rising curves; nearly all actives have a fitted effect of over 50% in size
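Growth recovery, yeast-based: influenza A NS1 expressed in S. cerevisiae causes slow growth, and suppressors are detected by OD600. The parent strain without NS1 is used as positive control.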
Cycloheximide cs = affects cycloheximide protein synthesis inhibition readout, counter-screen; cell reporter, cycloheximide protein synthesis inhibition counterscreen; max response, %; 12% of 300,000 active; AID 2314; in the data active = max response mostly above about 13%, no sharp cut-off; inactive = mostly below about 14%; note: read at 38.3 µM for the half of the compounds with a filed dose; 0% is about no effect
Shiga inhibitor = Shiga toxin inhibition | inhibition, % at 38.7 µM | AID 2315 | Vero cells, Shiga toxin protein synthesis inhibition reporter | 9.2% of 290,000 active; in the data active = inhibition mostly above about 28%, no sharp cut-off; inactive = mostly below about 43%; note: 0% is about no effect
SARS PLpro yeast = blocks SARS-CoV papain-like protease in a yeast assay. S. cerevisiae expressing SARS-CoV PLpro, growth rescue. Potency, µM (series often up to 32.9 µM), inactives show at the top dose activity, positive = growth rescue, most hits filed as activators. 0.19% of 330,000 active; note: potency is the fitted concentration of half-maximal effect; 0% is about no effect; nearly all actives have a fitted effect of over 55% in size
* = called active by the depositor; ? = inconclusive; . = no result given; + = active, no number. Unless noted, calls come from the whole dose curve.

SMILES	NS1 function inh	Cycloheximide cs	Shiga inhibitor	SARS PLpro yeast
CNC(=O)c1nnsc1S(=O)(=O)c1ccc(Cl)cc1	.	16	-1	-26%
CCOC(=O)CSc1nc2cc(C)cc(C)c2cc1C#N	-10%	14*	25	-3%
Cc1cccc(Nc2nn3c(=O)c4ccccc4nc3s2)c1	7%	14	55*	3%
Cc1cc(N/N=C/c2ccc([N+](=O)[O-])o2)nc2ccccc12	-1%	15*	48*	-26%
CCOc1cc(CNCC2CCCN2CC)cc(Cl)c1OC (stereo not given)	-2%	9	-5	1%
Cc1ccc(-c2nnc(CSc3nnc(C)s3)o2)cc1	-87%	33*	80	2%
O=C(CCc1ccccc1)Nc1ccc2ccccc2n1	-34%	47*	104*	-1%
Cc1ccc(NN=C2c3ccccc3-c3ccccc32)cc1	-3%	48*	70*	-10%
CCCCN(Cc1ccccc1)c1ncnc2nc[nH]c12	-49%	36*	31*	-92%
Cc1ccc(N2C(=O)N(CC(=O)Nc3ccc(C)cc3Cl)C(=O)C2C)cc1 (stereo not given)	.	.	.	-10%
Fc1ccc2nc(Nc3ccccc3)sc2c1	.	36*	118*	-2%
N#Cc1c2ccc(OCC(=O)NCc3ccco3)cc2n2ccccc12	2%	-5	-5	-2%
Cc1ccc(N2CC(C(=O)NCc3n[nH]c(=O)c4ccccc34)CC2=O)cc1C (stereo not given)	.	.	.	1%
CCn1c(SCC(=O)c2ccc(Cl)cc2)nnc1C(C)C	-9%	34*	116*	-25%
O=C(/C=C/c1cnc2ccccc2n1)NC12CC3CC(CC(C3)C1)C2	-7%	54*	136*	-24%
O=C(NCC(c1cccnc1)N1CCN(c2ccc(F)cc2)CC1)C1CCCCC1 (stereo not given)	-18%	-3	-7	-5%
CSc1nnc(NC(=O)CCc2ccccc2)s1	1%	17	27	5%
C=CCNc1nc(N)c(C(=O)c2ccc3c(c2)OCO3)s1	?	26*	87*	-1%
CCc1ccc(NC(=O)[C@H](C)NC(=O)C2CCN(C(=O)[C@@H](N)Cc3ccccc3)CC2)cc1	6%	16*	23*	1%
Cc1ccc(N2NC(C)(c3cccs3)NC2=S)cc1 (stereo not given)	10%	31*	74*	-35%
O=C(CNC(=O)c1ccc(F)cc1)NCc1ccc(Cl)cc1	5%	0	-6	-1%
CN1CCN(C(=S)c2ccc(-c3cccc([N+](=O)[O-])c3)o2)CC1	0%	51*	102*	0%
Cc1nn(Cc2ccccc2Cl)c(Cl)c1C(=O)NCCc1ccccc1	-1%	47*	100*	7%
COc1ccc(C)cc1NC(=O)CSc1nnc(-c2cc(C)[nH]n2)n1N	16%	8	-1	1%
O=C(OCC#CCSc1nc2ccccc2o1)c1ccco1	.	13*	31*	-7%
SMILES	NS1 function inh	Cycloheximide cs	Shiga inhibitor	SARS PLpro yeast
CC(=O)N1CCc2cc(S(=O)(=O)N3CCCCCC3)ccc21	-6%	-1	-12	-6%
O=C(O)CCCCCCCCCCCc1ccccc1	-10%	-2	15	-1%
CCN(/C=N/c1sc2c(c1C#N)CCCCC2)CC	-37%	52*	67*	-9%
CCSC[C@H](NC(=O)[C@H](C)N)C(=O)N[C@@H](CC(=O)O)C(=O)N[C@H](C(=O)N[C@@H](C)C(=O)N[C@H](C(=O)N[C@@H](CSCC)C(=O)N[C@H](C(=O)N[C@H](C(=O)N[C@@H](Cc1cnc[nH]1)C(=O)N[C@@H](CCCNC(=N)N)C(=O)N[C@@H](CC(C)C)C(=O)N[C@@H](C)C(=O)NCC(=O)N[C@@H](CC(C)C)C(=O)N[C@@H](CC(C)C)C(=O)N[C@@H](CO)C(=O)N[C@@H](CCCNC(=N)N)C(=O)N[C@@H](CO)C(=O)NCC(=O)NCC(=O)N[C@H](C(=O)N[C@H](C(=O)N[C@@H](CCCCN)C(=O)N[C@@H](CC(N)=O)C(=O)N[C@@H](CC(N)=O)C(=O)N[C@@H](Cc1ccccc1)C(=O)N[C@H](C(=O)N1CCC[C@H]1C(=O)N[C@H](C(=O)N[C@@H](CC(N)=O)C(=O)N[C@H](C(=O)NCC(=O)N[C@@H](CO)C(=O)N[C@@H](CCCCN)C(=O)N[C@@H](C)C(=O)N[C@@H](Cc1ccccc1)C(N)=O)C(C)C)[C@@H](C)O)C(C)C)C(C)C)C(C)C)[C@@H](C)O)C(C)C)[C@@H](C)O)[C@@H](C)O	.	5	-4	.
c1ccc(Nc2nc3ccccc3n3nnnc23)cc1	0%	45*	56*	-1%
CCn1c(C)c(C(=O)Nc2ccc(OC)cc2)c2cc(OC)ccc21	1%	19*	27	1%
CNC(=O)N/N=C(\N)c1ccccn1	1%	19*	37	0%
CCSc1nnc(-c2ccccc2N)c(=O)[nH]1	-38%	24*	53*	-2%
O=C(OCc1c(Cl)cccc1Cl)c1ccccn1	-40%	-2	-18	-31%
COc1ccc2c3c([nH]c2c1)[C@H]1C[C@@H]2[C@@H](C[C@@H](O)[C@H](OC)[C@H]2C(=O)O)CN1CC3	-8%	.	.	.
COc1ccc(NC(=O)Nc2ccc(C(C)C)cc2)cc1	-21%	19*	58*	-2%
CC(C)c1ccc(-c2nnn(CCC(=O)O)n2)cc1	?	-4	-19	-3%
COc1ccc(C(=O)CC(=O)c2ccccc2O)cc1	-31%	39*	.	0%
O=C(CN1C(=O)CCC1=O)Nc1nc(-c2ccccn2)cs1	-7%	-5	-10	14%
NC(=O)C1CCN(C(=S)NCCc2ccccc2)CC1	0%	18*	16	0%
CCOC(=O)c1ccc(NC(=O)c2cc3c(s2)CCC3)cc1	-4%	39*	54*	0%
